Results taken from PubChem BioAssay AID1259418 (Broad Institute, 2018).
About 840 (25%) of roughly 3,400 compounds were called active. Roughly 11% stayed inconclusive and do not appear here. These entries were drawn from the full list. Measured potencies and affinities stand elsewhere. Unmarked numbers belong to inactive results.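 How the source made its calls: active means fitted half-maximal concentration of signal decrease at or below twice the sample's top tested concentration; inconclusive means flat curve between -70 and -30 percent, or poor fit; inactive means flat within 30 percent, signal rise, or potency above limit.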

assay: inhibitors of Toxoplasma growth in IFN-γ-primed HeLa – cell-based, ME49Luc, luciferase, 72 h, dose response (AID 1259418); conditions: T. gondii ME49Luc in IFN-y HeLa, hits give low values, -100% = high-dose IFN-γ control wells; at 19.5 µM unless noted

Compound | max activity
O=C(Nc1ccc(-c2nc(-c3ccccc3)co2)cc1)Nc1ccc(Br)cc1F | 58.9% [at 10 µM]
Cc1oc(-c2ccccc2)nc1Cn1nc2n(Cc3ccc(F)cc3)c(=O)c3nn(C)cc3n2c1=O | 15.8%
Cc1ccc(Cn2c(=O)c3nn(C)cc3n3c(=O)n(Cc4nc(-c5ccc(C)cc5)oc4C)nc23)cc1 | 11.5% [at 2.6 µM]
Cc1cccc(NC(=O)Nc2ccc(-c3nc(-c4ccccc4)co3)cc2)c1 | 16.2% [at 0.16 µM]
CN1C(=O)c2cc(NC(=O)c3cccc(F)c3)ccc2OC[C@@H]2O[C@@H](CC(=O)NCC3CCCCC3)CC[C@@H]21 | -24.1%
CN1C(=O)CCc2cc(NC(=O)CC3CCCCC3)ccc21 | 8.53%
COc1ccc(-c2nc(Nc3cccc(Cl)c3)c3ccccc3n2)cc1 | 22.1% [at 0.35 µM]
CCN(CC)C(=O)C1Cn2ccnc2C2(CCN(CC(C)C)CC2)O1 (stereo not given) | 37.9%
O=C(NCCc1csc(-c2ccccc2)n1)C1CCN(C(=O)Cc2cccs2)CC1 | 5.42% [at 0.35 µM]
Cn1nnc2c(NCCSc3c[nH]c4ccccc34)ncnc21 | 5.75% [at 0.16 µM]
O=C1CCc2cc(NC(=O)C3CC3)ccc2N1 | -5.5% [at 5 µM]
CN1C(=O)CCc2cc(NC(=O)C3CCCC3)ccc21 | 11.7%
CC(C)N1CCC(c2ccnc3c(C(=O)N4CCCN(C)CC4)ncn23)CC1 | 39%
Cc1ccc(S(=O)(=O)N2CCC3(CC2)NCCN=C3NCc2cccc(F)c2)cc1C | 6.41% [at 5 µM]
Cc1ccc(S(=O)(=O)N2CCC3(CC2)NCCN=C3NCc2ccc(F)c(Cl)c2)c(C)c1 | 14% [at 5 µM]
COc1ccccc1CCC(=O)N1CCC[C@@H]1C(=O)NCCc1csc(-c2ccccc2)n1 | -10.5%
Cc1nc(N2CCCC2)nc2c1CCN(S(=O)(=O)c1ccccc1)CC2 | 10.7% [at 10 µM]
Cc1ccc(S(=O)(=O)N2CCC3(CC2)NCCN=C3NCc2ccc(F)cc2)cc1C | 30.3% [at 5 µM]
CCC1CCCCN1S(=O)(=O)c1cc(-c2nc(C)c(C)s2)sc1C (stereo not given) | 7.15% [at 0.68 µM]
Cc1nc(CCNC(=O)[C@H]2CCCN2S(=O)(=O)c2cnn(C(F)F)c2C)cs1 | 13.7% [at 10 µM]
Cc1ccc2c(c1C)-n1cccc1C1(CCN(C(=O)c3cccnc3)CC1)N2 | 5.96% [at 0.68 µM]
COc1ccccc1C#Cc1ccc([C@H]2[C@@H](CO)N3CCCCN(C(=O)C4CCC4)C[C@H]23)cc1 | -7.46% [at 0.08 µM]
COc1ccccc1C#Cc1ccc([C@@H]2[C@H](CO)N3CCCCN(C(=O)C4CCC4)C[C@@H]23)cc1 | 14.6% [at 5 µM]
Cc1cccc(-c2nc(Cn3nnc(-c4nc(-c5ccc6c(c5)OCO6)no4)c3C)c(C)o2)c1 | -10.5% [at 0.16 µM]
Cc1ccc(CNc2nc(-c3ccc(Cl)cc3)nc3ccccc23)o1 | 42.3%

Compound | max activity
Cc1ccc(NC(=O)Nc2ccc(-c3nc(-c4cc(C)ccc4C)co3)cc2)cc1 | 5.44% [at 2.6 µM]
COc1cccc(CNC(=O)Nc2ccc(-c3nc(-c4ccc(C)cc4C)co3)cc2)c1 | 20.1%
COc1ccccc1CN1CCc2nc(SCc3nc(-c4ccc(C)cc4)oc3C)[nH]c(=O)c2C1 | 34.1%
COc1ccc(-c2nc(N3CCC(c4ccccc4)C3)c3ccccc3n2)cc1 (stereo not given) | -14.1% [at 2.6 µM]
CC1CCN(c2nc(-c3ccc(Cl)cc3)nc3ccccc23)CC1 | 5% [at 10 µM]
Clc1ccc(-c2nc(N3CCN(C4CCCCC4)CC3)c3ccccc3n2)cc1 | 19% [at 0.16 µM]
Clc1ccc(-c2nc(N3CCC(Cc4ccccc4)CC3)c3ccccc3n2)cc1 | 11.8%
O=C(c1ccc(F)cc1)N1c2ccccc2Sc2ccc(C(F)(F)F)cc21 | -23.5% [at 0.08 µM]
Cc1ccc(-c2cc(C(=O)Nc3ccc4c(c3)CCC(=O)N4)c3ccccc3n2)cc1C | 6.1% [at 1.35 µM]
CCc1onc(C)c1C1CCCN1Cc1cn(CC(=O)OC)c2ccc(OC)cc12 (stereo not given) | 13.3% [at 5 µM]
COc1ccc(-c2nc3c(s2)CN(C(=O)Nc2ccc(C)cc2Cl)CC3)cc1 | 78.4%
O=C(c1cnccn1)N1CC(=O)N2[C@H](C1)[C@@H](c1ccc(-c3cccc(F)c3)cc1)[C@@H]2CO | 6.32%
O=C(c1cnccn1)N1CC(=O)N2[C@H](CO)[C@H](c3ccc(-c4cccc(F)c4)cc3)[C@@H]2C1 | 25.7%
O=C(Nc1ccc(F)cc1)N1CC(=O)N2[C@@H](CO)[C@@H](c3ccc(C4=CCCC4)cc3)[C@@H]2C1 | 25.4% [at 10 µM]
CCOc1ccccc1-c1noc(-c2nnn(Cc3nc(-c4ccc(OC)cc4)oc3C)c2C)n1 | 9.41% [at 1.35 µM]
COC(=O)c1ccccc1NC(=O)Nc1ccc(-c2nc(-c3ccc(C)cc3C)co2)cc1 | 13.8% [at 0.16 µM]
CSCc1noc(CN2CCCC3(C2)CN(C)C(=O)O3)n1 (stereo not given) | 41.2%
COc1cc(OC)cc(-c2noc(-c3nnn(Cc4nc(-c5ccccc5OC)oc4C)c3C)n2)c1 | 6.32% [at 0.68 µM]
CCOc1ccc(-c2nc(CN3CCN(C(=O)Nc4ccc(C)c(F)c4)CC3)c(C)o2)cc1 | 15%
Cc1ccc(-c2nc(CN3CCN(C(=O)Nc4cc(Cl)ccc4C)CC3)c(C)o2)cc1 | 11.2% [at 10 µM]
CCOc1ccc(-c2nc(CN3CCN(C(=O)Nc4ccc(C)c(C)c4)CC3)c(C)o2)cc1 | 14.4% [at 0.35 µM]
Cc1ccc(-c2nc(CN3CCN(C(=O)Nc4cc(C)cc(C)c4)CC3)c(C)o2)cc1 | 9.49% [at 2.6 µM]
CCOC(=O)CSC1=Nc2ccccc2C2=NC(CCC(=O)NCc3ccccc3OC)C(=O)N12 (stereo not given) | 28.4% [at 1.35 µM]
CC(C)N1CCC2(CC1)CC(COCC1CC1)N(c1ncccn1)C2 (stereo not given) | 22.4%
O=C(CCC1CCCC1)N1CCC2(CC1)Nc1cc(F)ccc1-n1cccc12 | 4.37%

Compound | max activity
CC(C)[C@H](CO)Nc1nc(Nc2ccc(C(=O)O)c(Cl)c2)c2ncn(C(C)C)c2n1 | 10.1% [at 10 µM]
Cc1nc(-c2ccc(F)cc2)sc1-c1ccc(SCc2ccc(Br)cc2)nn1 | 10.9% [at 1.35 µM]
COCC(=O)N1CCC2(CC1)Nc1ccc(C)c(C)c1-n1cccc12 | 4.86% [at 10 µM]
CCc1nc(OCC(=O)Nc2ccc(Cl)c(C(F)(F)F)c2)c2ccccc2n1 | 33.2% [at 2.6 µM]
CN(C)CCN1CCOCC2(CCCN(C(=O)c3ccc4cc[nH]c4c3)C2)C1 (stereo not given) | 32.3%
Cc1cc(N2CCOCC2)nc2ccc(NC(=O)c3cc4ccccc4[nH]3)cc12 | 9.53% [at 0.16 µM]
COc1ccc(NC(=O)N2CCN(Cc3nc(-c4ccccc4C)oc3C)CC2)cc1 | 6.09% [at 0.16 µM]
O=C(NC1CCC12CCN(Cc1ccoc1)CC2)c1cnccn1 (stereo not given) | 54.2%
Cc1cc(C)c2c(=O)n(Cc3nc(-c4ccc(Cl)cc4)oc3C)c(=O)n(-c3ccccc3)c2n1 | -16.5%
Cc1cc(C)c2c(=O)n(Cc3nc(-c4ccccc4)oc3C)c(=O)n(-c3ccccc3)c2n1 | 11.1% [at 0.35 µM]
O=C(NC1CCCC1)[C@H]1[C@H](CO)[C@H]2Cn3c(ccc(C4=CCCCC4)c3=O)[C@@H]1N2CC1CC1 | 28.5% [at 10 µM]
COc1ccccc1-c1nc(CSc2nc3c(c(=O)[nH]2)CN(Cc2ccccc2)CC3)c(C)o1 | 31.5%
COCC1CN(C(=O)Cc2ccsc2)Cc2nccn2C1 (stereo not given) | 35.1%
CCCCc1ccc(Nc2ncnc3c2cnn3-c2cccc(C)c2)cc1 | 13.1% [at 5 µM]
COCCCNc1ncnc2c1cnn2-c1ccc(C)cc1C | 11.9% [at 0.16 µM]
Cc1ccc(Nc2ncnc3c2cnn3-c2ccc(C)cc2C)cc1 | 16.5% [at 1.35 µM]
Cc1ccc(-n2ncc3c(NC(C)(C)C)ncnc32)c(C)c1 | 53.9%
CCOc1ccc(-c2nc3c(s2)CN(C(=O)Nc2ccccc2CC)CC3)cc1 | 124%
Cc1oc(-c2cccc(Cl)c2)nc1CN1CCc2c(sc3c2CCCC3)C1c1ccccc1 (stereo not given) | 20.4%
COc1ccc(N2CC(NC(=O)C(=O)c3c(C)[nH]c4ccccc34)CC2=O)cc1 (stereo not given) | 15.6% [at 2.6 µM]
COc1ccc(CC(=O)N2CCC[C@@H]2C(=O)NCCc2csc(-c3ccccc3)n2)cc1Cl | 18.7% [at 5 µM]
Cc1nc(-c2ccc(F)cc2)sc1-c1ccc(SCc2cccc(F)c2)nn1 | 25.1%
CC(C)c1ccc(S(=O)(=O)N2CCC3(CC2)NCCN=C3NCc2cccc(F)c2)cc1 | -18.4%
CC(C)c1ccc(S(=O)(=O)N2CCC3(CC2)NCCN=C3NCc2ccccc2)cc1 | -31.9%
COc1ccc(C2=NC3(CCN(CC(=O)Nc4ccccc4F)CC3)NC2=O)cc1 | -25.6% [at 0.35 µM]
